DT40 TDP1 CPT: growth inhibition of DT40 Tdp1-/-;hTDP1 cells with camptothecin (screen for TDP1 inhibitors); chicken DT40 Tdp1-/-;hTDP1 cells + 20 nM CPT, ATP luminescence, 48 h; AID 686979; Potency, µM (highest dose often 46.2 µM), for the others: at the top dose activity change, negative = growth inhibition, usual class: inhibitors; 12% of 420,000 active; further: potency means the concentration at half of the fitted maximal effect; nearly all actives have a fitted effect of over 55% in size
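Chicken DT40 Tdp1-/- cells complemented with human TDP1, 400 cells/well, exposed to compounds plus 20 nM camptothecin for at least 48 h at 37 C; viability read as ATP content by CellTiter-Glo luminescence.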
ELG1 repair inh: ELG1-dependent DNA repair inhibition; HEK293T ELG1-luciferase reporter, luminescence, 16 h; DNA damage induced by 5-fluorouridine; Potency, µM (titrated, usually from 46.1 µM), without a hit: top-dose activity change, negative = inhibition, actives largely listed as inhibitors; 2.3% of 330,000 active; further: potency means the concentration at half of the fitted maximal effect; nearly all actives have a fitted effect of over 55% in size
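Quantitative HTS, concentration-response format. 2,000 cells/well co-treated with 5-fluorouridine and compound, 16 hr in 5% CO2 at 37 °C; ONE-Glo luminescence read after 30 min.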
RORg inh: ROR gamma (mouse) transcription inhibition. P51450. Drosophila S2 Gal4-RORgamma UAS-luciferase reporter, 20 h. Potency, µM (top dose mostly 53.6 µM), inactives show top-dose activity change, negative = inhibition, actives largely listed as inhibitors. 5.4% of 310,000 active. AID 2551; further: potency means the concentration at half of the fitted maximal effect; nearly all actives have a fitted effect of over 60% in size
Target sequence (P51450 whole entry, looked up, the tested form may be a part): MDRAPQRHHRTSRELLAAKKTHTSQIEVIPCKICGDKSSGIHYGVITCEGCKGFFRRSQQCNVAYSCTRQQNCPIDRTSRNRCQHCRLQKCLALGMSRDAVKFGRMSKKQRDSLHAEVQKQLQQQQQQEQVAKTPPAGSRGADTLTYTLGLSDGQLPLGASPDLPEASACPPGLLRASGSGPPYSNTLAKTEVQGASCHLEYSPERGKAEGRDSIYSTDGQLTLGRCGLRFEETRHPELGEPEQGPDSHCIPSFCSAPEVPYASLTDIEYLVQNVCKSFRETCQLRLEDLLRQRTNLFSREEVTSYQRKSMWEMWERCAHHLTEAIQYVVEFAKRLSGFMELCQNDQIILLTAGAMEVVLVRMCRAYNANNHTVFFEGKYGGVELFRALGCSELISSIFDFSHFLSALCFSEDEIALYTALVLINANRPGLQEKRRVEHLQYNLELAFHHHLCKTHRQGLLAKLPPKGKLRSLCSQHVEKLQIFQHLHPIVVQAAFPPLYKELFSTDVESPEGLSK
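Read-out: Photinus luciferase luminescence; inhibitors lower reporter signal. Insect Schneider cells with Gal4-ROR gamma fusion under metallothionein promoter, UAS reporter; 700 uM final copper sulfate induction, 20 hr, ambient temperature.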
TDP1 cell noCPT: qHTS for Inhibitors of human tyrosyl-DNA phosphodiesterase 1 (TDP1): qHTS in cells in absence of CPT; Potency, µM (doses to about 46.2 µM), without a hit: top-dose activity change, negative = growth inhibition, most hits filed as inhibitors; DT40 Tdp1-/- hTDP1 cells, no CPT, ATP luminescence, 48 h; 15% of 420,000 active; further: potency means the concentration at half of the fitted maximal effect; nearly all actives have a fitted effect of over 55% in size
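No-CPT arm: Tdp1-/-;hTDP1 DT40 cells (400/well) plus compounds, incubated ≥48 hr at 37 °C. Readout CellTiter-Glo luminescence.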
IL-1B inflam inh: inhibitors of inflammasome signaling (IL-1 beta secretion). AID 743279. THP-1 LPS/ATP IL-1B secretion, AlphaLISA, 16 h; hits give low values. 4.7% of 360,000 active. activity change, % at 57.5 µM; in the data active means activity change below about -50%; inconclusive means mostly about -30% to -49%
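THP-1 cells pretreated 1 hr with compounds (up to 57.5 uM final), then stimulated with LPS (250 ng/mL final) plus ATP (1.25 mM final); secreted IL-1B measured by AlphaLISA after 16 hr, decreased signal indicating inhibition.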
Gal4-VP16 FLuc: Gal4-VP16 reporter inhibition counter-screen. Drosophila S2 Gal4-VP16 UAS-luciferase, luminescence, 20 h. Potency, µM (series often up to 53.6 µM), for inactives: at the highest dose activity, negative = inhibition, usual class: inhibitors. 3.5% of 310,000 active. AID 2546;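 further: Gal4-VP16 expression switched on by copper sulfate through the metallothionein promoter; potency means the concentration at half of the fitted maximal effect; nearly all actives have a fitted effect of over 50% in size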
An asterisk follows results filed as active; ? = inconclusive; . = not tested or not shown; [ ] = another dose, or the depositor's remark. An excerpt weighted towards active compounds, which were near 21% of everything screened. Unless noted, the call rests on the fitted dose curve; in most records, active means well fitted curve in the direction sought with a large enough effect; inconclusive means small, poorly fitted or top-dose-only effect, or another doubt; inactive means no such curve, though single readings can be large; an effect the other way counts as inactive or inconclusive. On the % scale 0 is the no-effect control and ±100 the full control effect.

SMILES	DT40 TDP1 CPT	ELG1 repair inh	RORg inh	TDP1 cell noCPT	IL-1B inflam inh	Gal4-VP16 FLuc
CCOC(=O)c1c(C)n(C)c2ccc(O)c(CN(C)C)c12	20.6µM*	?	26.3%	18.4µM*	-52.9*	-5.3%
COC(=O)C1=C(C)NC(=O)NC1c1cn(-c2ccccc2)nc1-c1cccs1 (stereo unspecified)	?	2.0%	-1.2%	-14.5%	-8.4	-3.3%
Cc1ccc(CC2SC(N=C(N)N)=NC2=O)cc1 (stereo unspecified)	8.6%	14.5%	-14.8%	-0.7%	-9.2	-10.4%
O=C(NN=Cc1ccc2c(c1)CCC2)c1ccccc1[N+](=O)[O-]	23.1µM*	.	.	18.4µM*	2.8	.
Nc1nnc(CC(=O)N/N=C\c2ccc(-c3cccc(Cl)c3)o2)s1	10.0%	-14.9%	5.1%	3.0%	0.0	-1.1%
Cc1ccc(NC(=O)CCC(=O)N2CCSc3ccccc32)cc1Cl	16.4µM*	.	.	?	.	.
COc1cccc(CN2CCC(C(=O)Nc3ccc(-c4cccc(C)c4)cc3)CC2)c1O	16.4µM*	-3.9%	?	16.4µM*	0.0	?
Cc1cc(C)cc(NS(=O)(=O)c2ccc(N3CCCCS3(=O)=O)cc2)c1	11.6µM*	.	.	14.6µM*	.	.
CC(=O)c1ccc(NC(=S)N2c3ccccc3CC2C)cc1 (stereo unspecified)	-27.2%	-13.7%	?	-6.3%	6.8	0.2%
C[C@@H]1CN([C@H](C)CO)C(=O)CCCn2nncc2CO[C@H]1CN(C)S(C)(=O)=O	5.9%	.	.	?	26.8	.
COc1ccc(CC(=O)NCc2ccccc2F)cc1S(=O)(=O)N1CCOCC1	5.5%	.	.	-3.6%	-9.7	.
Cc1ccc(OCC(=O)Nc2ccc(OCc3cc(=O)n4ccsc4n3)cc2)cc1	1.1%	.	.	-15.9%	.	.
COc1cc(-c2cc(C(=O)N3CCN(c4ccccn4)CC3)c3ccccc3n2)cc(OC)c1OC	?	8.2µM*	-28.7%	23.1µM*	?	-7.0%
CC(=O)Nc1ccc(OCC(O)Cn2c(CO)nc3ccccc32)cc1 (stereo unspecified)	-4.8%	6.4%	1.3%	0.7%	10.2	-14.4%
COc1cc(/C=N/NC(=O)CCC(=O)Nc2ccc(Br)cc2)ccc1O	4.7%	1.7%	14.3%	-17.1%	2.9	-1.9%
CCCCOC(=O)C1=C(C)Nc2nnnn2C1c1ccccc1Cl (stereo unspecified)	?	?	-10.5%	13µM*	7.6	?
COc1ccc(C(=O)NCC(c2ccc(N(C)C)cc2)N2CCCC2)c(OC)c1 (stereo unspecified)	?	.	.	13µM*	.	.
Clc1ccc2c(c1)C(C1=NCCN1)c1ccccc1CS2 (stereo unspecified)	6.51µM*	?	1.6%	5.8µM*	-11.7	-5.3%
Cc1cc(C(=O)NC2=NCCS2)cs1	-19.4%	?	11.2µM*	-10.7%	1.9	?
CCOC(=O)c1[nH]c(C)c(C(=O)OCC(=O)NCc2ccc(OC)cc2)c1C	-19.9%	?	.	3.5%	34.7	.
O=C(c1ccc(Br)s1)N1CCN(c2ccccn2)CC1	-25.5%	-8.6%	-1.2%	-10.7%	-17.5	5.0%
c1cc2[nH]snc2c2nc(C3CC3)nc12	18.4µM*	5.8µM*	10.3%	13µM*	-86.2*	4.5%
O=C(OCC(=O)N1CCCC1=O)c1ccc(Cl)cc1[N+](=O)[O-]	16.2%	3.1%	.	-0.6%	8.0	.
C=CCn1c(CCCNC(=O)C(C)(C)C)nc2ccccc21	?	1.3%	-18.9%	?	24.1	6.0%
Cc1ccccc1CS(=O)(=O)c1nnc([C@H](CC(C)C)NC(=O)OC(C)(C)C)o1	2.24µM*	-1.9%	7.08µM*	2.82µM*	-67.0*	4.47µM*
SMILES	DT40 TDP1 CPT	ELG1 repair inh	RORg inh	TDP1 cell noCPT	IL-1B inflam inh	Gal4-VP16 FLuc
Cc1ccc(/C=N/NC(=O)c2nnn(-c3nonc3N)c2CN(C)C)s1	-7.7%	25.9%	13.3%	28.9%	0.0	-6.2%
Cc1ccc(C)c(S(=O)(=O)NCc2ccc(C(=O)N3CCC(Cc4ccccc4)CC3)cc2)c1	?	?	39.7%	?	-57.5*	-24.5%
Cc1ccccc1OCC(=O)NC(=S)Nc1ccc(Br)c(C)n1	-2.0%	0.0%	-22.8%	-9.8%	-6.2	0.5%
O=C(CN1C(=O)C2(SCC(=O)N2c2cccc(F)c2)c2ccccc21)NCc1ccccc1Cl (stereo unspecified)	?	.	.	20.6µM*	.	.
O=C(N/N=C\c1c(O)ccc2ccccc12)c1ccc(O)cc1	?	-16.0%	5.01µM*	6.51µM*	148.8	5.62µM*
COc1ccc(N(C)S(=O)(=O)c2cccc(C(=O)OCC(=O)N3CC(C)CC(C)C3)c2)cc1 (stereo unspecified)	?	?	.	20.6µM*	-26.9	.
O=C(Nc1cccnc1)c1ccc(N2CCCC2)c([N+](=O)[O-])c1	2.9%	-7.1%	?	-28.9%	-27.0	-6.2%
COCCNC(=O)COC(=O)c1cccnc1SC	18.4µM*	-10.4%	-1.1%	-107.8%	20.2	-3.5%
Cc1ccccc1NC(=S)N(CCN(C)C)C(C)c1ccccn1 (stereo unspecified)	-5.2%	5.8%	?	-19.4%	0.0	4.8%
COC(=O)c1ccc(COc2cccc3c2CCN(Cc2cccc(C)c2)C3=O)o1	?	?	225.1%	?	0.0	?
O=C(c1cccs1)N1C[C@@H](n2cc(-c3ccc(F)cc3)nn2)[C@H](O)C[C@@H]1c1ccccc1	14.6µM*	.	.	20.6µM*	-19.4	.
O=C(COC(=O)CCCN1C(=O)c2cccc3cccc(c23)C1=O)Nc1ccc(Cl)cc1	12.8%	14.7%	-3.4%	1.8%	3.4	9.7%
Cc1nnc(NC(=O)c2ccc(S(=O)(=O)N3CC(C)OC(C)C3)cc2)o1 (stereo unspecified)	-10.2%	5.2%	4.47µM*	-23.2%	6.3	3.98µM*
CN1C2C=C3C(C#N)=C(N)C(C#N)(C#N)[C@@H](c4cccc(F)c4)[C@@H]3C1CC2 (stereo partly specified)	?	2.6%	7.1%	?	-1.2	-2.6%
CC(=O)n1cc(N(C(=O)CCl)c2ccc(Cl)cc2)c2ccccc21	1.46µM*	?	?	1.3µM*	0.0	?
COc1ccccc1Nc1ccc2nonc2c1[N+](=O)[O-]	-0.2%	3.0%	.	9.9%	18.1	.
NC(=O)C1CCCN(S(=O)(=O)c2ccc3ccccc3c2)C1 (stereo unspecified)	3.9%	0.1%	.	15.8%	23.8	.
